# According to the supplement of paper PMC4206461:
# System: Pseudomonas aeruginosa PA14 wild type
# Assay: respiration area under curve with compound as sole nitrogen source, 24 h (OmniLog AUC (arbitrary units)); higher = more respiration / better utilisation as nitrogen source, active = 2000 or more
# Details: plate: PM8
# Experimental: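 Biolog Phenotype MicroArray plates PM6-PM8: each di/tripeptide is the sole nitrogen source (IF-0 medium with succinate/ferric citrate and dye mix A). Tetrazolium reduction was read in the OmniLog every 15 min for 24 h at 37°C and summarised as area under the respiration curve (arbitrary units). The paper counts values below 2000 as no respiration and above 8000 as solid respiration. Replicate datasets are averaged.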
row,SMILES,respiration area under curve
1,N[C@@H](Cc1ccc(O)cc1)C(=O)NCC(=O)NCC(=O)O,11300 (active)
